A selection: hits, their analogues and other compounds. The true share with any hit is near 1.6%.
KCNQ2 block – rat KCNQ2 potassium channel inhibitors, primary screen, cell-based, CHO-K1, FluxOR thallium flux, B-score | Potassium voltage-gated channel subfamily KQT member 2 (Rattus norvegicus), O88943 | 20 min; active compounds read low | B-score at 10 µM | actives 1.1% (n = 310,000) | AID 2156, 2009;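 active = fluorescence ratio B-score at most minus 3 library SDs, with starting brightness B-score within 2 library SDs, cut at about -5.5 in these data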
KCNQ2 enhance – potentiators of rat KCNQ2 potassium channel; Potassium voltage-gated channel subfamily KQT member 2 (Rattus norvegicus), O88943; CHO-K1 KCNQ2, FluxOR thallium flux fluorescence; active compounds read high; B-score at 10 µM; actives 0.54% (n = 310,000); AID 2239, 2010;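 active = fluorescence ratio B-score at least 3 SD of library B-scores, with initial fluorescence B-score within 3 of them, cut at about 5.3 in these data; same plate scores as AID 2156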;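 also: B-score of peak minus minimum over baseline fluorescence ratio after K+ and Tl+ stimulus; positive B-score means potentiation of KCNQ2 with more thallium influx and brighter signal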
Each line names hits and unclear results; the compound was inactive in the other large screens.

Cn1c(/N=C/c2c(O)ccc3ccccc23)nc2ccccc21	KCNQ2 enhance 9.91
CC(C)c1ccccc1OS(N)(=O)=O	none
CCN(CC)C(=O)c1cc2c(=O)oc3ccccc3c2s1	KCNQ2 block -6.9
O=C(CSCc1ccc(Br)cc1)Nc1ccccc1C(=O)N1CCOCC1	none (no result: KCNQ2 enhance)
C=CCN1C(=O)C(Cc2ccc(OCC)cc2)S/C1=N\N=C\c1cccs1 (configuration not stated)	KCNQ2 block -5.61
COc1cccc(SCc2noc(C(=O)NCCN(C)C)c2C(=O)NCCN(C)C)c1	none
COc1cc2[nH]c(C(=O)NCCc3ccccc3)cc2c(OC)c1OC	none
CCC(=O)N1CCCc2cc(S(=O)(=O)CCC(=O)Nc3ccccc3C)ccc21	none (no result: KCNQ2 enhance)
CCCn1c(/N=C/c2ccccc2O)nc2ccccc21	none
COc1cc2c(cc1OC)CN(C(=O)/C=C/c1cccc([N+](=O)[O-])c1)CC2	none (no result: KCNQ2 enhance)
O=C(COc1ccccc1Cl)Nc1ccccc1C(=O)N1CCCCC1	KCNQ2 block -5.99
CC1CCc2c(C(=O)Nc3ccc(OC(F)(F)F)cc3)csc2C1 (configuration not stated)	none
CCOC(=O)C1(Cc2ccccc2)CCCN(Cc2cccc(C(C)=O)c2)C1 (configuration not stated)	KCNQ2 block -6
CCCn1c(SCC(=O)NCC)nc2sc3c(c2c1=O)CCC3	none (no result: KCNQ2 enhance)
CCN1CCN(C(=O)c2cc(-c3cccnc3)nc3ccc(Br)cc23)CC1	KCNQ2 block -8.3
CCn1c(CNc2nc3ccccc3n2C(C)C)nc2ccccc21	KCNQ2 block -8.3
CCc1ccc(NS(=O)(=O)c2ccc3c(c2)CCN3C(=O)CCC(=O)O)cc1	none (no result: KCNQ2 enhance)
O=C(COn1nnc2ccc(Cl)cc21)NC12CC3CC(CC(C3)C1)C2	KCNQ2 block -6.1
Cc1cccc(NC(=O)COc2ccccc2C(=O)NC(C)c2ccccc2)c1 (configuration not stated)	none (no result: KCNQ2 enhance)
CC(OC(=O)Cc1c[nH]c2ccccc12)C(=O)Nc1ccc(S(N)(=O)=O)cc1 (configuration not stated)	none (no result: KCNQ2 enhance)
COc1ccc(CNC(=O)CN(C(=O)c2csnn2)c2cccc3ccccc23)cc1	none (no result: KCNQ2 enhance)
CCCc1cc(C(=O)N2CCN(c3ccccc3C)CC2)cs1	KCNQ2 block -5.7
CCCCCCCC(=O)Nc1cc(C(=O)NCCC)ccc1N1CCC2(CC1)CC(c1ccccc1)=NO2	KCNQ2 block -6
COc1cccc(CC(=O)OCC(=O)NCC(=O)Nc2cccc(C)c2C)c1	none (no result: KCNQ2 enhance)
CC1=C(C)CC(C(=O)Nc2nccs2)C(C(=O)O)C1 (configuration not stated)	none
Cc1ccc(C(c2nnnn2C2CCCCC2)N2CCc3ccccc32)cc1 (configuration not stated)	KCNQ2 block -5.56
CCc1nc(SCC(=O)Nc2ccc(OC)cc2[N+](=O)[O-])n[nH]1	none
CCOC(=O)C1=C(C)NC(C)=C(C(=O)OC)C1c1cccc([N+](=O)[O-])c1 (configuration not stated)	none (no result: KCNQ2 enhance)
O=C(CNc1ccccc1)Nc1cccc2ccccc12	none
CC(C)Oc1cccc(-c2cc(C(=O)N3CCN(c4ncccn4)CC3)c3ccccc3n2)c1	KCNQ2 block -7.15
CC1=CC(C)(C)N(C(=O)c2ccccc2)c2ccccc21	KCNQ2 block -5.57
CC1(c2nnc(-c3cccc(Cl)c3)o2)CC(c2c(Cl)cccc2Cl)=NO1 (configuration not stated)	KCNQ2 block -5.61
Cc1cccc(N2CCN(C(=O)Cc3c(C(=O)O)[nH]c4ccc(Cl)cc34)CC2)c1C	KCNQ2 enhance 7
O=C(/C=C/c1ccccc1)NCc1ccc2c(c1)OCO2	none
Cc1cccc(C(C)C)c1NC(=O)CN1C(=O)NC2(CCc3ccccc32)C1=O (configuration not stated)	none (no result: KCNQ2 enhance)
COc1cccc(NC(=O)CN(C)C(=O)C2CCN(C(=O)c3ccccc3C)CC2)c1	none
Clc1ccc(-c2nc(NCCCN3CCOCC3)c3ccccc3n2)cc1	KCNQ2 block -7.9
CN(CCOc1ccccc1)CC(=O)Nc1cccc(Br)c1	KCNQ2 block -6.3
CC1(C)CC(=O)C2=C(C1)OC(N)=C([N+](=O)[O-])C2c1cccs1 (configuration not stated)	none (no result: KCNQ2 enhance)
COc1cccc(NC(=O)n2ncc3c(C)cccc32)c1	none (no result: KCNQ2 enhance)
O=c1[nH]c(C2CCCN(S(=O)(=O)c3ccccc3)C2)nc2c1nnn2Cc1ccc(OC(F)(F)F)cc1 (configuration not stated)	none
Cc1nc(OCC(=O)c2ccc(Cl)cc2)c(C#N)c2c1COC(C)(C)C2	none
Cc1ccc(C)c(NC(=O)c2cc(C)nc3ccccc23)c1	KCNQ2 block -5.9
CC(C)(C)C(=O)N/C(N)=N/c1nc2ccccc2o1	none (no result: KCNQ2 enhance)
COC(=O)C1=C(C)N(Cc2ccccc2)C(=NCc2cc(OC)c(OC)c(OC)c2)N[C@H]1c1cccc(F)c1	none (no result: KCNQ2 enhance)
Cc1cc(C)c2[nH]c(=O)c(C(c3nnnn3CC3CCCO3)N3CCCC(C)C3)cc2c1 (configuration not stated)	KCNQ2 block -5.6

High-throughput results: PubChem BioAssay, Johns Hopkins Ion Channel Center
